Test results: PubChem BioAssay (EPA / NIEHS)
Records with an inconclusive call do not appear. The source made the active and inactive calls. Rule for the calls, unless noted: active = hit-call score of the fitted dose curve at least 0.9, where 1 is the maximum; inactive = score below 0.9.

Tests used:
[1] = APR_HepG2_CellCycleArrest_1hr: Apredica 1-hour HepG2 Assay for Cell Cycle Arrest (AID 2282666); settings: high-content imaging, actives raise or lower the signal
Outline: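 HepG2 cells exposed for 1 h to 0.39–200 uM compound (0.5% DMSO). Fixed, Hoechst-stained nuclei imaged by ArrayScan; DNA content quantified by Cell Cycle analysis; bidirectional fit against DMSO.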

[2] = ACEA_ER_80hr: ACEA Biosciences xCELLigence Real-Time Cell Analysis on Estrogen Receptor Agonism for Proliferation (AID 2282667; active = hit-call score of the fitted dose curve at least 0.9, where 1 is the maximum); settings: T47D proliferation, impedance (xCELLigence), 80 h
Outline: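 T-47D cells monitored by electrical impedance (xCELLigence) with compound present throughout; 80 h timepoint, positive-direction fitting versus DMSO. Eight-point 1:4 dilutions from 100 uM final, duplicate plates.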

[3] = APR_HepG2_CellLoss_1hr: Apredica 1-hour HepG2 Assay for Cell Loss (AID 2282668); settings: high-content imaging;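 note: curves fitted both ways against DMSO so gain or loss of cells counts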
Outline: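 HepG2 cells were treated for 1 h with compound at 0.39–200 uM, in duplicate, in 0.5% DMSO. After formaldehyde fixation, Hoechst 33342-stained nuclei were imaged on an ArrayScan to count cells. Data were fitted bidirectionally versus DMSO.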

[4] = APR_HepG2_MicrotubuleCSK_1hr: Apredica 1-hour HepG2 Assay for Microtubule CSK Stabilty (AID 2282669); settings: HepG2 microtubule cytoskeleton imaging, actives raise or lower the signal
Outline: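 HepG2 cells exposed 1 h to 0.39–200 uM compound (0.5% DMSO, duplicates), then formaldehyde-fixed, permeabilized and immunostained for alpha-tubulin with Hoechst nuclei. Imaged by ArrayScan high-content analysis; bidirectional fit versus DMSO.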

[5] = APR_HepG2_NuclearSize_1hr: Apredica 1-hour HepG2 Assay for Nuclear Size (AID 2282670); settings: high-content imaging, actives raise or lower the signal
Outline: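 HepG2 cells dosed 1 hr with 0.39–200 uM compound (0.5% DMSO), formaldehyde-fixed, Hoechst 33342-stained and imaged at 20x; nuclear diameter from nuclear stain, fitted bidirectionally against DMSO.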

[6] = APR_HepG2_p53Act_1hr: Apredica 1-hour HepG2 Assay for p53 Activation (AID 2282671); settings: high-content imaging, actives raise or lower the signal
Outline: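 HepG2 cells treated 1 h with compound at 0.39–200 uM (10 concentrations, duplicate) in 0.5% DMSO. Formaldehyde-fixed, permeabilised cells immunostained for p53 with Hoechst 33342; high-content imaging, bidirectional fit versus DMSO.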

[7] = APR_HepG2_P-H2AX_1hr: Apredica 1-hour HepG2 Assay for H2AX Phosphorylation (AID 2282673); settings: high-content imaging, actives raise or lower the signal
Outline: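 HepG2 dosed 1 hr at 0.39-200 uM (0.5% DMSO final), duplicate. Fixed in 3.7% formaldehyde, Triton permeabilized, immunostained for phospho-histone H2A.x (1:200) with Hoechst 33342; ArrayScan 20x imaging, bidirectional fit vs DMSO.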

[8] = APR_HepG2_MitoMass_1hr: Apredica 1-hour HepG2 Assay for Mitochondrial Mass (AID 2282674); settings: high-content imaging, actives raise or lower the signal
Outline: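 HepG2 cells dosed 1 hr with 0.39-200 uM compound (0.5% DMSO), duplicate wells. Mitochondria stained with 250 nM MitoTracker Red CMXRos for 30 min before formaldehyde fixation, imaged at 20x by ArrayScan; bidirectional fit versus DMSO.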

[9] = APR_HepG2_MitoMembPot_1hr: Apredica 1-hour HepG2 Assay for Mitochondrial Membrane Potential (AID 2282675); settings: imaging, actives raise or lower the signal
Outline: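 HepG2 cells dosed 1 hour with 0.39–200 uM compound in duplicate, 0.5% DMSO final. MitoTracker Red CMXRos (250 nM, 30 min) loaded before formaldehyde fixation; fluorescence quantified by high-content imaging, bidirectional fitting versus DMSO.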

[10] = APR_HepG2_MitoticArrest_1hr: Apredica 1-hour HepG2 Assay for Mitotic Arrest (AID 2282672); settings: high-content imaging, actives raise or lower the signal
Outline: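 HepG2 cells exposed 1 hr to compounds at 0.39–200 uM (0.5% v/v DMSO final), then fixed in 3.7% formaldehyde and immunostained for phospho-histone H3 with Hoechst 33342. Mitotic arrest scored by automated fluorescence imaging, fitted bidirectionally versus DMSO.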

Measured: AC50

CCCCC(C#N)(Cn1cncn1)c1ccc(Cl)cc1 (centres undefined)
not listed: [10]
inactive: all other assays above

CCC(C)n1c(=O)[nH]c(C)c(Br)c1=O (centres undefined)
not listed: [6]
inactive: all other assays above

CCN(CC)C(=O)C(C)Oc1cccc2ccccc12 (centres undefined)
not listed: [6] | [7] | [10]
inactive: all other assays above

CCOc1nc(C(Cl)(Cl)Cl)ns1
not listed: [6]
inactive: all other assays above

CNC(=O)N(C)c1nnc(C(C)(C)C)s1
not listed: [7] | [10]
inactive: all other assays above

Clc1cccc(C(Cl)(Cl)Cl)n1
not listed: [5]
inactive: all other assays above

OC(c1ccc(Cl)cc1)(c1ccc(Cl)cc1)C(Cl)(Cl)Cl
inactive: [1] | [2] | [4] | [8]
active: [3] 89.3 µM | [6] 109 µM | [7] 90.1 µM | [9] 34.2 µM

COC(=O)NS(=O)(=O)c1ccc(N)cc1
not listed: [5] | [7] | [10]
inactive: all other assays above

CO/N=C(/C1=NOCCO1)c1ccccc1Oc1ncnc(Oc2ccccc2Cl)c1F
active: [2] 10.5 µM
not listed: [6] | [7]
inactive: all other assays above

CCCC(=NOCC)C1=C(O)CC(CC(C)SCC)CC1=O (centres undefined)
not listed: [5] | [6] | [10]
inactive: all other assays above

N#CN=C1SCCN1Cc1ccc(Cl)nc1
not listed: [5] | [10]
inactive: all other assays above

CCCN(CC)CC1COC2(CCC(C(C)(C)C)CC2)O1 (centres undefined)
not listed: [6] | [7] | [10]
inactive: all other assays above

O=c1n(Cl)c(=O)n(Cl)c(=O)n1Cl
not listed: [6] | [10]
inactive: all other assays above

CCNC(=O)NC(=O)C(C#N)=NOC
active: [1] 39.1 nM
not listed: [6] | [7] | [10]
inactive: all other assays above

COCC(C)N(C(=O)CCl)c1c(C)csc1C (centres undefined)
not listed: [6] | [7] | [10]
inactive: all other assays above

CCOP(=S)(OCC)Oc1nc(Cl)n(C(C)C)n1
not listed: [5] | [7]
inactive: all other assays above

CC(C)C1(C)N=C(c2ncccc2C(=O)O)NC1=O (centres undefined)
not listed: [5] | [6]
inactive: all other assays above

CN/C(=N\[N+](=O)[O-])NCc1cnc(Cl)s1
not listed: [6] | [7]
inactive: all other assays above

CC(C)Oc1cccc(NC(=O)c2ccccc2C(F)(F)F)c1
not listed: [5] | [10]
inactive: all other assays above

N#Cc1c(Cl)cccc1Cl
not listed: [6] | [7]
inactive: all other assays above

CS(=O)(=O)c1ccc(C(=O)C2C(=O)CCCC2=O)c([N+](=O)[O-])c1
not listed: [1] | [7]
inactive: all other assays above

CC(C)N1C(=O)c2ccccc2NS1(=O)=O
active: [1] 59.2 nM
not listed: [5] | [6]
inactive: all other assays above

Nc1c(Cl)c(F)nc(OCC(=O)O)c1Cl
not listed: [6] | [10]
inactive: all other assays above

CS(=O)(=O)c1cc(C(F)(F)F)ccc1C(=O)c1cnoc1C1CC1
not listed: [6] | [7]
inactive: all other assays above

CCN(CC)c1nc(C)cc(OP(=S)(OC)OC)n1
not listed: [6] | [7]
inactive: all other assays above

CC1(C)CON(Cc2ccccc2Cl)C1=O
not listed: [5] | [6] | [10]
inactive: all other assays above

COP(=S)(OC)Oc1ccc([N+](=O)[O-])c(C)c1
not listed: [1]
inactive: all other assays above

Cc1cnc(C2=NC(C)(C(C)C)C(=O)N2)c(C(=O)O)c1 (centres undefined)
not listed: [1]
inactive: all other assays above

CSC(=O)c1c(C(F)F)nc(C(F)(F)F)c(C(=O)SC)c1CC(C)C
not listed: [6] | [7] | [10]
inactive: all other assays above

CCOc1cc(C(C)(C)C)ccc1C1COC(c2c(F)cccc2F)=N1 (centres undefined)
active: [9] 100 µM
not listed: [6] | [7] | [10]
inactive: all other assays above

Cc1cc(C)nc(Nc2ccccc2)n1
not listed: [1]
inactive: all other assays above

CCCCC(O)(Cn1cncn1)c1ccc(Cl)cc1Cl (centres undefined)
inactive: [1] | [2] | [3] | [4] | [8] | [9]

N#Cc1c[nH]cc1-c1cccc2c1OC(F)(F)O2
not listed: [5] | [7] | [10]
inactive: all other assays above
